Legend:
Experiment in all cases: DAPPL (digital affinity profiling via proximity ligation, sequencing); 10 mM Tris-HCl pH 7.5, 50 mM NaCl, 1 mM DTT, 4% glycerol, room temperature, 30 min; GST-TFs on glutathione beads, 16-mer random dsDNA library, 0.1% formaldehyde crosslink after washing; high values mean tight binding
FLI1 = molecular target: T1, FLI1 (Homo sapiens, UniProt Q01543 1-452); details: protein: recombinant; tags: N-terminal GST; dsDNA, one strand shown
T1 sequence: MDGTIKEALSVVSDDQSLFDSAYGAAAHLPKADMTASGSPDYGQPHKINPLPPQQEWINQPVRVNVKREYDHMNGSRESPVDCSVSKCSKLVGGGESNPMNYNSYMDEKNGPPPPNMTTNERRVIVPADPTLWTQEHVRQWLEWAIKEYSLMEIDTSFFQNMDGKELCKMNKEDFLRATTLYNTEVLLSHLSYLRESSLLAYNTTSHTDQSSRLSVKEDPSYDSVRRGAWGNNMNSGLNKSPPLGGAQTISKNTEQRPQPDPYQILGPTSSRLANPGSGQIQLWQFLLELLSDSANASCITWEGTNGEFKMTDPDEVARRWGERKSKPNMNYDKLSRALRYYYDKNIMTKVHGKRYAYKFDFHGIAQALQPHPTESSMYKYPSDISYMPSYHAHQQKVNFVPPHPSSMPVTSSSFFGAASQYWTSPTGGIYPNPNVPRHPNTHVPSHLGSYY
How it was run: (§1)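 The binding signal reported is, for every hexamer, its read frequency for a factor over its read frequency for the tag-only sample. Reads came from pools of yeast-expressed, GST-fused human transcription factors on glutathione beads, barcoded with DNA and mixed with that sample, which were incubated with 200 nmole of a random double-stranded 16-mer DNA library in Tris/NaCl/DTT/glycerol buffer at room temperature for 30 min. After washing, the pools were crosslinked with 0.1% formaldehyde, proximity-ligated with BsaI/T4 ligase for 1 h at 37 °C, PCR-amplified and sequenced on an Illumina NextSeq500.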

ELK1 = molecular target: T2, ELK1 (Homo sapiens, UniProt P19419 1-428); details: protein: recombinant; tags: N-terminal GST; dsDNA, one strand shown
T2 sequence: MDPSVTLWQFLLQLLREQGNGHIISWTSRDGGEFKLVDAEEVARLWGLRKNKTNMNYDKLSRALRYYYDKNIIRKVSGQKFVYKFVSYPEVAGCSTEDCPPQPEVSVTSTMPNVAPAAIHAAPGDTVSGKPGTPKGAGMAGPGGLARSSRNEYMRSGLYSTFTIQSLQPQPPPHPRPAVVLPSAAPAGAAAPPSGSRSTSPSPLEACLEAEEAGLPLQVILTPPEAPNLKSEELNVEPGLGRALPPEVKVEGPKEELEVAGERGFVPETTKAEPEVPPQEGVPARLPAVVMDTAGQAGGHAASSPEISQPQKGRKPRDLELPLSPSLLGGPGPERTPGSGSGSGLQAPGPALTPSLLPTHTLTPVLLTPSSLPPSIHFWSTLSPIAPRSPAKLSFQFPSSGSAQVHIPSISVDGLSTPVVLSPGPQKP
How it was run: as §1

GABPA = molecular target: T3, GABPA (Homo sapiens, UniProt Q06546 1-454); details: protein: recombinant; tags: N-terminal GST; dsDNA, one strand shown
T3 sequence: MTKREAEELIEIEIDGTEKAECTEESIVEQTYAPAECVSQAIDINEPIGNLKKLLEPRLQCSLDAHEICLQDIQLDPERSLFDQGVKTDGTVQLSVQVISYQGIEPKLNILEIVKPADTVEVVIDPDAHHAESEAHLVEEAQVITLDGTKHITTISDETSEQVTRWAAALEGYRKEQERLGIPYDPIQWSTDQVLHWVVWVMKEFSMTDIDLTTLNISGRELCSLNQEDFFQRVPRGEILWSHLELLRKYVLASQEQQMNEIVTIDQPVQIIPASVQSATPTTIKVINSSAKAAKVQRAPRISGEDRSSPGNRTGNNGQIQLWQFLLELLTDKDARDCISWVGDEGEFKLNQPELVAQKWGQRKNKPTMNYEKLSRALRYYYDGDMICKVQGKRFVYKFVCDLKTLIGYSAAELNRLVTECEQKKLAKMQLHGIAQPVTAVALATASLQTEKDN
How it was run: as §1

ERG = molecular target: T4, ERG (Homo sapiens, UniProt P11308 1-479); details: protein: recombinant; tags: N-terminal GST; dsDNA, one strand shown
T4 sequence: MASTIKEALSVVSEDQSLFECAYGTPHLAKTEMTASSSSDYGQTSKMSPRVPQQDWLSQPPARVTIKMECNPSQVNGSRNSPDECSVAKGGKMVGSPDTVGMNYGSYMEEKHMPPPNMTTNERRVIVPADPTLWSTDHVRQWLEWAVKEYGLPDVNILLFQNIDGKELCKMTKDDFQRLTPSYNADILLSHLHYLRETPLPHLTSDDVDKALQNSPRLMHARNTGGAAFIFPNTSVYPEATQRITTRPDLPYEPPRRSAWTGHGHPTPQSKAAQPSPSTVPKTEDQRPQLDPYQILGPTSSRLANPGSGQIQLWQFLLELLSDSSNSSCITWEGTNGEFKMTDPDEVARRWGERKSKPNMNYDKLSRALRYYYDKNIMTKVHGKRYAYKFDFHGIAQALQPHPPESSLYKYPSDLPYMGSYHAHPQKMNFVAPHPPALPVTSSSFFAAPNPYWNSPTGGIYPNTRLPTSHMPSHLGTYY
How it was run: as §1

ELF1 = ELF1 (Homo sapiens, UniProt P32519 1-619); details: protein: recombinant; tags: N-terminal GST; dsDNA, one strand shown
How it was run: as §1

EHF = molecular target: T5, EHF (Homo sapiens, UniProt Q9NZC4 1-300); details: protein: recombinant; tags: N-terminal GST; dsDNA, one strand shown
T5 sequence: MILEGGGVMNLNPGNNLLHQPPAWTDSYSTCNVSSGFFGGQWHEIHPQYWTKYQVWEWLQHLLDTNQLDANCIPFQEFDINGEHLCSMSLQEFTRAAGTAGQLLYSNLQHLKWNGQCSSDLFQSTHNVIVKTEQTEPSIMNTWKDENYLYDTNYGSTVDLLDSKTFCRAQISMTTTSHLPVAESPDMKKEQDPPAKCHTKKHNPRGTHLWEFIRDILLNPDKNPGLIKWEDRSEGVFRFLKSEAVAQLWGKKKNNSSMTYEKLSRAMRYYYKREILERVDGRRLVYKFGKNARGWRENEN
How it was run: as §1

SPI1 = SPI1 (Homo sapiens, UniProt P17947 1-270); details: protein: recombinant; tags: N-terminal GST; dsDNA, one strand shown
How it was run: as §1

SPIB = SPIB (Homo sapiens, UniProt Q01892 1-262); details: protein: recombinant; tags: N-terminal GST; dsDNA, one strand shown
How it was run: as §1

ELK3 = molecular target: T6, ELK3 (Homo sapiens, UniProt P41970 1-407); details: protein: recombinant; tags: N-terminal GST; dsDNA, one strand shown
T6 sequence: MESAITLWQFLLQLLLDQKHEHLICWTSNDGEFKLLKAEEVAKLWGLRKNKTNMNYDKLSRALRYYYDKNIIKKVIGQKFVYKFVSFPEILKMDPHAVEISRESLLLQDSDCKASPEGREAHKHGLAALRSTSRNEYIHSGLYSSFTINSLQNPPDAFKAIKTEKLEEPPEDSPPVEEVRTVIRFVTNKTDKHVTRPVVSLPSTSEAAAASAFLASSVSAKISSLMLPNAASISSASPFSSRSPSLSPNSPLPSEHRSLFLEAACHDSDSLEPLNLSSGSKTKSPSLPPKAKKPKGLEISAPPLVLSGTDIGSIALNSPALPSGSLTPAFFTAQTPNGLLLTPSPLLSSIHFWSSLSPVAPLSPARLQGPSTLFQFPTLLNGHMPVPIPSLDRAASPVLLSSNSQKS
How it was run: as §1

FEV = molecular target: T7, FEV (Homo sapiens, UniProt Q99581 1-238); details: protein: recombinant; tags: N-terminal GST; dsDNA, one strand shown
T7 sequence: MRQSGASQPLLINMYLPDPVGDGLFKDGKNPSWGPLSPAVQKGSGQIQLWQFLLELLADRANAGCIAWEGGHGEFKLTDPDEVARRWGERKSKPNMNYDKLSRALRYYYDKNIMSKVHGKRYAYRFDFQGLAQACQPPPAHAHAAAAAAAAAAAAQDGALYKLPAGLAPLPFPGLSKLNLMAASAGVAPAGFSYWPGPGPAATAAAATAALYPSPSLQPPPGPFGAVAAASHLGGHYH
How it was run: as §1

ETV5 = ETV5 (Homo sapiens, UniProt P41161 1-510); details: protein: recombinant; tags: N-terminal GST; dsDNA, one strand shown
How it was run: as §1

HSF1 = HSF1 (Homo sapiens, UniProt Q00613 1-529); details: protein: recombinant; tags: N-terminal GST; chain copies: 3; dsDNA, one strand shown
How it was run: as §1

SPIC = molecular target: T8, SPIC (Homo sapiens, UniProt Q8N5J4 1-248); details: protein: recombinant; tags: N-terminal GST; dsDNA, one strand shown
T8 sequence: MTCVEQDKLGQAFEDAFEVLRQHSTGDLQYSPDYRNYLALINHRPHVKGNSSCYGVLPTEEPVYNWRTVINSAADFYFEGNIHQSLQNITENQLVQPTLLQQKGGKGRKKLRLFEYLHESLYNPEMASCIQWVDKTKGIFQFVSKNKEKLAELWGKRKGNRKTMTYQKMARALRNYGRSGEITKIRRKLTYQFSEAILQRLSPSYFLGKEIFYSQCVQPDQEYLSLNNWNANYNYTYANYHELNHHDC
How it was run: as §1

ELF4 = ELF4 (Homo sapiens, UniProt Q99607 1-663); details: protein: recombinant; tags: N-terminal GST; dsDNA, one strand shown
How it was run: as §1

ELK4 = molecular target: T9, ELK4 (Homo sapiens, UniProt P28324-2 1-405); details: protein: recombinant; tags: N-terminal GST; dsDNA, one strand shown
T9 sequence: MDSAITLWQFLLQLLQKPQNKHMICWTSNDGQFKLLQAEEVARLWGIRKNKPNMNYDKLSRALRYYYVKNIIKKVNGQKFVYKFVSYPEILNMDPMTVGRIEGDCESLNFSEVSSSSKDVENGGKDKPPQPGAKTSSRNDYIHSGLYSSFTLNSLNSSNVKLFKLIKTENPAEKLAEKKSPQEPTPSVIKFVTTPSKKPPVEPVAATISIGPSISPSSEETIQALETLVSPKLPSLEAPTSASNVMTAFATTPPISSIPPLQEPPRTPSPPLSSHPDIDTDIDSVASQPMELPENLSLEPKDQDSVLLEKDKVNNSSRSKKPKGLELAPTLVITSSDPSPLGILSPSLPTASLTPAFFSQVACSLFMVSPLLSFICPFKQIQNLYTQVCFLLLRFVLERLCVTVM
How it was run: as §1

ETV2 = molecular target: T10, ETV2 (Homo sapiens, UniProt O00321 1-342); details: protein: recombinant; tags: N-terminal GST; dsDNA, one strand shown
T10 sequence: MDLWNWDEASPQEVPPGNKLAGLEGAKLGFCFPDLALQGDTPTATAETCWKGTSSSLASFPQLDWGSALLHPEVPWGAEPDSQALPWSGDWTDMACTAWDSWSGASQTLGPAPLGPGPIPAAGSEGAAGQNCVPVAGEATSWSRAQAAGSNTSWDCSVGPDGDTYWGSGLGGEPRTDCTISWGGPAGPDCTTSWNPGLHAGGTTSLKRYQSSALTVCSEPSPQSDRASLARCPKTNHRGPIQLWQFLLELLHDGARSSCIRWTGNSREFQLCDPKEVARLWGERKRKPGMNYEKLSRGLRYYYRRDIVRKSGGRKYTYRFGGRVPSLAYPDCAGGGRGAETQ
How it was run: as §1

ELF3 = molecular target: T11, ELF3 (Homo sapiens, UniProt P78545 1-371); details: protein: recombinant; tags: N-terminal GST; dsDNA, one strand shown
T11 sequence: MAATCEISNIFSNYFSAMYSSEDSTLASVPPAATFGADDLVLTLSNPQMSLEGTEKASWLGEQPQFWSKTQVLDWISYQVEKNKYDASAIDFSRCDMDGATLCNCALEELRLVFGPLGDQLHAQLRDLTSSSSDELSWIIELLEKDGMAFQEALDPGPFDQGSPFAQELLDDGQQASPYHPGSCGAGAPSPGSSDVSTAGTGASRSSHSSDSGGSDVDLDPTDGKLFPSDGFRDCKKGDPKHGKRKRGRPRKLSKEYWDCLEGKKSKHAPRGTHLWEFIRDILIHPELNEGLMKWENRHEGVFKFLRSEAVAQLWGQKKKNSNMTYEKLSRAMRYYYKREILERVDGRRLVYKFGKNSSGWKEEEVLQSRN
How it was run: as §1

ETV1 = ETV1 (Homo sapiens, UniProt P50549 1-477); details: protein: recombinant; tags: N-terminal GST; dsDNA, one strand shown
How it was run: as §1

Sequence of ELF4 (Q99607 whole entry): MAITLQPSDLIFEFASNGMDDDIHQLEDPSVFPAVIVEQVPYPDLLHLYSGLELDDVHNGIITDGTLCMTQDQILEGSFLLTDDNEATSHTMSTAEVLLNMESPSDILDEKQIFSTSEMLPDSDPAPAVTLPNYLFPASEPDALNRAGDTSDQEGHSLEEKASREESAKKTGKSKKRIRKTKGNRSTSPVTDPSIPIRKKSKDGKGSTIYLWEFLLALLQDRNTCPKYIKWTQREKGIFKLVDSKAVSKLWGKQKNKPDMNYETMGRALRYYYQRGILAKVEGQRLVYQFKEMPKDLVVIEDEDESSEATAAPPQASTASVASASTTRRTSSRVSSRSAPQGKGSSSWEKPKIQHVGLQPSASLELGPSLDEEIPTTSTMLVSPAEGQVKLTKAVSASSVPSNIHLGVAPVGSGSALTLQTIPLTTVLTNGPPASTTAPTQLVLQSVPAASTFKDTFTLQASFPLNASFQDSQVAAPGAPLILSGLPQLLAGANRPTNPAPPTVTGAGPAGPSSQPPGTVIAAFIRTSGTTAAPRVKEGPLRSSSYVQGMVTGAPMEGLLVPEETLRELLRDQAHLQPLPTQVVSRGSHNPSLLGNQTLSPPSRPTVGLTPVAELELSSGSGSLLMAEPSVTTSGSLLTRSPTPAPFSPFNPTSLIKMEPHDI
Sequence of ELF1 (P32519 whole entry): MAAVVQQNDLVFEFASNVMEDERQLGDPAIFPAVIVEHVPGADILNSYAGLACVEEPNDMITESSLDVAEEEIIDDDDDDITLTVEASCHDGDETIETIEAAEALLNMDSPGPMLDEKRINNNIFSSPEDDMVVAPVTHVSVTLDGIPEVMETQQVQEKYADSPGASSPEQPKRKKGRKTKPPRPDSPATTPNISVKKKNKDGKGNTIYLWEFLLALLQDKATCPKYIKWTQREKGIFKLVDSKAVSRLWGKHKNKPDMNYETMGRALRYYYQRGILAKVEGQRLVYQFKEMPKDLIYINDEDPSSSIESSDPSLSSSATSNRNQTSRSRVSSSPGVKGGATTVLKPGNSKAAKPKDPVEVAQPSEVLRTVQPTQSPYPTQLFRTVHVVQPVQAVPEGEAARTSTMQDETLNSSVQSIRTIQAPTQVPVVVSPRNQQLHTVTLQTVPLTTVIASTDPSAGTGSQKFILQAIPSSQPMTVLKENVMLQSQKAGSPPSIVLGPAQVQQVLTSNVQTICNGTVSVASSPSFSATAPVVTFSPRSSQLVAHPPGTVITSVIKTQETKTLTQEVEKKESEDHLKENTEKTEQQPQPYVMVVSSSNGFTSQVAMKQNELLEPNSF
Sequence of HSF1 (Q00613 whole entry): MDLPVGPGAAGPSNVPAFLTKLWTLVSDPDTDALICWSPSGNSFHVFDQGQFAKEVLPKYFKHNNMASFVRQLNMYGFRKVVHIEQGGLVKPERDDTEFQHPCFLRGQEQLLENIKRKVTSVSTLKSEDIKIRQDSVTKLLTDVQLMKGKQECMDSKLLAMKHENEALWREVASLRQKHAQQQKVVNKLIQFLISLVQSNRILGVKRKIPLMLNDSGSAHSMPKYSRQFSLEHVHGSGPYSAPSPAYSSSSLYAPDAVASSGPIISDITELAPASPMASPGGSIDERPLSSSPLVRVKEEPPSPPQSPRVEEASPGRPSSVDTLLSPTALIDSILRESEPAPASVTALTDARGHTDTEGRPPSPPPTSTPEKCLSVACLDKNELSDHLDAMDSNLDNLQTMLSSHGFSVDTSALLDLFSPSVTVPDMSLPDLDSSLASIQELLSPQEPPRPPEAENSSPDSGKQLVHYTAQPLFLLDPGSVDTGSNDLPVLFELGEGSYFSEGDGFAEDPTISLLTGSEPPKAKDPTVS
Sequence of ETV5 (P41161 whole entry): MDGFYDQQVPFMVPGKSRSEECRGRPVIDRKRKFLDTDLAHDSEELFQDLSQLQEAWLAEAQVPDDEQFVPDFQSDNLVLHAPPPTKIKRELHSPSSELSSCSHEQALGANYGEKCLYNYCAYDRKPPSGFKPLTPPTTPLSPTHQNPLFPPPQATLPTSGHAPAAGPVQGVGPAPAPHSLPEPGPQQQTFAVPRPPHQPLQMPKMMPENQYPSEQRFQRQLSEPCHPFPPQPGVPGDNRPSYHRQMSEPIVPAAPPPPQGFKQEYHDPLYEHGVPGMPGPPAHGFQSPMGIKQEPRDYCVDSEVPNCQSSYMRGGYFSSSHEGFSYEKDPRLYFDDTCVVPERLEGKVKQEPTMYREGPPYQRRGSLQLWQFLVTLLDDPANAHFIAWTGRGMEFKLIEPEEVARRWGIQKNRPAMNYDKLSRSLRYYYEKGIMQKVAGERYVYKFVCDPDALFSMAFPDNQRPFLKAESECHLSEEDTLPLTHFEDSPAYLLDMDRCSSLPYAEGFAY
Sequence of SPIB (Q01892 whole entry): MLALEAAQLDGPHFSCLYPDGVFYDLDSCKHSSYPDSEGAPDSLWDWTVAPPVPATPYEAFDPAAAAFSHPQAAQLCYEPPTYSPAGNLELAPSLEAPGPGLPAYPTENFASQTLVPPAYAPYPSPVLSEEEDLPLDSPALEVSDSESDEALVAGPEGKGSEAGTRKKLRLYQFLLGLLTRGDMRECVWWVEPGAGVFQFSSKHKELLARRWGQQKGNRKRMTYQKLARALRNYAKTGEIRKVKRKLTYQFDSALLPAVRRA
Sequence of ETV1 (P50549 whole entry): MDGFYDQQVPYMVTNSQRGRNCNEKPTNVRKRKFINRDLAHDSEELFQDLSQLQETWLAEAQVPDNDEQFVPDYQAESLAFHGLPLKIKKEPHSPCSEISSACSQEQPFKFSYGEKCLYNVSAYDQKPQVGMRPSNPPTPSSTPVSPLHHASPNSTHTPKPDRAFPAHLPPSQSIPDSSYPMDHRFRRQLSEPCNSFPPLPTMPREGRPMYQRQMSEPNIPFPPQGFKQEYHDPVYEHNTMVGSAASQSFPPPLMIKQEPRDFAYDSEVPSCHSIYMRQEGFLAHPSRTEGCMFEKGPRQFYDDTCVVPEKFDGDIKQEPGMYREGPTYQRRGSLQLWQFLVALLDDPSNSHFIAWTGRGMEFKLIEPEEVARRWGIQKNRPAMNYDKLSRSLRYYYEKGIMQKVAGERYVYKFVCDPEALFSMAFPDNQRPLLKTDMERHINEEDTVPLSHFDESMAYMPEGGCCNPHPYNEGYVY

## CGACAT
FLI1
  binding signal: 1.37 fold enrichment (6-mer frequency, TF over GST control)
ELK1
  binding signal: 1.23 fold enrichment (6-mer frequency, TF over GST control)
GABPA
  binding signal: 1.25 fold enrichment (6-mer frequency, TF over GST control)
ERG
  binding signal: 1.31 fold enrichment (6-mer frequency, TF over GST control)
ELF1
  binding signal: 1.25 fold enrichment (6-mer frequency, TF over GST control)
EHF
  binding signal: 1.26 fold enrichment (6-mer frequency, TF over GST control)
SPI1
  binding signal: 1.27 fold enrichment (6-mer frequency, TF over GST control)
SPIB
  binding signal: 1.3 fold enrichment (6-mer frequency, TF over GST control)
ELK3
  binding signal: 1.4 fold enrichment (6-mer frequency, TF over GST control)
FEV
  binding signal: 1.31 fold enrichment (6-mer frequency, TF over GST control)
ETV5
  binding signal: 1.26 fold enrichment (6-mer frequency, TF over GST control)
HSF1
  binding signal: 1.07 fold enrichment (6-mer frequency, TF over GST control)
SPIC
  binding signal: 1.32 fold enrichment (6-mer frequency, TF over GST control)
ELF4
  binding signal: 1.32 fold enrichment (6-mer frequency, TF over GST control)
ELK4
  binding signal: 1.3 fold enrichment (6-mer frequency, TF over GST control)
ETV2
  binding signal: 1.26 fold enrichment (6-mer frequency, TF over GST control)
ELF3
  binding signal: 1.42 fold enrichment (6-mer frequency, TF over GST control)
ETV1
  binding signal: 1.37 fold enrichment (6-mer frequency, TF over GST control)
